Several values for one entry are separate records, joined by “and”; a condition that tells them apart may be missing. Equal values may be shown once. Activity calls are given as the source filed them. The calls were made as follows: active = hit-call score of the fitted dose curve at least 0.9, where 1 is the maximum; inactive = score below 0.9.
Each compound was assayed on Tissue plasminogen activator (tPA), PLAT (gene 5327) (assay: BSK_BF4T_tPA: BioMAP Diversity Plus: BF4T Assay for Tissue plasminogen activator (tPA) Biomarker Activity (AID 2284272)). Conditions: primary human bronchial epithelial cells with fibroblasts.
Procedure: BSK_BF4T is a cell-based, multiplexed-readout assay that uses bronchial epithelial cells and dermal fibroblasts, a human vascular primary cell, with measurements taken at 24 hours after chemical dosing in a microplate: 96-well plate.BSK_BF4T_tPA is an assay component measured in the BSK_BF4T assay. It measures tPA antibody related to regulation of gene expression using ELISA technology.Data from the assay component BSK_BF4T_tPA was analyzed at the endpoint, BSK_BF4T_tPA, in the positive analysis fitting direction relative to DMSO as the negative control and baseline of activity. Using a type of binding reporter, gain or loss-of-signal activity can be used to understand protein changes. To generalize the intended target to other relatable targets, this assay endpoint is annotated to the 'protease' intended target family, where the subfamily is 'serine protease'.
The levels of cell surface (or secreted, indicated by the prefix "s") biomarker endpoints were measured by ELISA. Overt cytotoxicity to cells in confluent adherent cultures (all systems other than the BT system) was assessed by measuring total protein levels using sulforhodamine B (SRB) staining in parallel cultures at the time of biomarker measurements, indicated as SRB endpoints. For proliferation assays for adherent cell types, individual cell types are cultured at sub-confluence and relative cell numbers quantified by SRB staining at time points optimized for each system (48 h: 3C and CASM3C systems; 72 h: BT and HDF3CGF systems; 96 h: SAg system). SRB was performed by staining cells with 0.1% SRB after fixation with 10% TCA and reading wells at 560 nm.Viability and proliferation of PBMC (T cells) was quantified by Alamar Blue reduction for the SAg and BT systems. For PBMC viability (referred to as PBMC Cytotoxicity within the assay endpoint names), cells were plated (75,000/well in a 96-well plate) and then chemical samples added for 1 h before addition of activators, SEB and TSST-1 (20 ng/mL final concentration each). Cells were incubated for 90 h. Then, Alamar Blue (20 uL/well) (Invitrogen, Cat DAL1100) was added for 6 h, and the plates were read with a fluorescence microplate reader at 546/580 nm (excitation/emission). For PBMC proliferation, cells were plated and activated as above but incubated for only 16 h prior to addition of Alamar Blue. Plates were read after 6 h.

Row | SMILES | outcome | AC50
1 | FC(F)(F)C(F)(F)C(F)(F)C(F)(F)C(F)(F)C(F)(F)CC1CO1 (stereo not given) | inactive | 
2 | CCCCCCCCC(F)(F)C(F)(F)C(F)(F)C(F)(F)C(F)(F)C(F)(F)F | inactive | 
3 | O=S(=O)(OCC(F)F)C(F)(F)F | inactive | 
4 | FC(F)(I)C(F)(F)C(F)(F)C(F)(F)I |  | 39.8 µM (active) and 46.2 µM (active) and 48.8 µM (active)
5 | O=C(O)C(F)(F)C(F)(F)C(F)F | inactive | 
6 | O=S(=O)(O)C(F)(F)C(F)(F)C(F)(F)C(F)(F)C(F)(F)C(F)(F)C(F)(F)F | inactive | 
7 | FC(F)(F)C(F)(F)C(F)(F)N(C(F)(F)C(F)(F)C(F)(F)F)C(F)(F)C(F)(F)C(F)(F)F | inactive | 
8 | FC(F)(F)C(F)(F)CNCC(F)(F)C(F)(F)F | inactive | 
9 | C=CC(F)(F)C(F)(F)C(F)(F)C(F)(F)C(F)(F)C(F)(F)C(F)(F)C(F)(F)C=C | inactive | 
10 | OCC(F)(F)C(F)(F)C(F)(F)C(F)F | inactive | 
11 | FC1CC(F)(F)C(F)(F)C1(F)F (stereo not given) | inactive | 
12 | Cc1ccc(S(=O)(=O)OCC(F)(F)C(F)(F)C(F)(F)C(F)(F)C(F)(F)C(F)F)cc1 | inactive | 
13 | FC(F)(F)C(F)(F)C(F)(F)C(F)(F)C(F)(F)C(F)(F)C(F)(F)C(F)(F)CCS | inactive | 
14 | OCCCC(F)(F)C(F)(F)C(F)(F)C(F)(F)C(F)(F)C(F)(F)C(F)(F)F |  | 56.6 µM (active) and 47.7 µM (active)
15 | O=C(O)C(F)(F)C(F)(F)C(F)(F)F | inactive | 
16 | C=CC(=O)OCC(F)(F)C(F)(F)C(F)(F)C(F)(F)COC(=O)C=C |  | 8.21 µM (active) and 9.07 µM (active)
17 | FC(F)(F)C(F)(F)C(F)(F)C(F)(F)C(F)(F)C(F)(F)C(F)(F)Br | inactive | 
18 | O=C(O)C(F)(OC(F)(F)C(F)(OC(F)(F)C(F)(F)C(F)(F)F)C(F)(F)F)C(F)(F)F (stereo not given) | inactive | 
19 | O=C(O)C(F)(F)C(F)(F)C(F)(F)C(F)(F)F | inactive | 
20 | FC(F)(F)C(F)(F)C(F)(F)C(F)(F)C(F)(F)C(F)(F)C(F)(F)C(F)(F)F | inactive | 

Row | SMILES | outcome | AC50
21 | O=C(O)C(F)(F)C(F)(F)C(F)(F)C(F)(F)C(F)(F)C(F)(F)C(F)(F)C(F)(F)C(F)(F)C(F)(F)C(F)(F)C(F)(F)C(F)(F)F | inactive | 
22 | O=C(CC(=O)C(F)(F)C(F)(F)F)C(F)(F)F | inactive | 
23 | FC(F)(F)C(F)(F)C(F)(F)CI | inactive | 
24 | FC(F)(Br)C(F)(F)C(F)(F)C(F)(F)C(F)(F)C(F)(F)Br | inactive | 
25 | O=C(O)C=C(C(F)(F)F)C(F)(F)F |  | 8.23 µM (active) and 1.27 µM (active)
26 | O=C(O)C(F)(F)C(F)(F)F | inactive | 
27 | FC(F)(F)C(F)(F)C(F)(F)C(F)(F)C(F)(F)CCI | inactive | 
28 | O=C(O)C(F)(F)C(F)(F)C(F)(F)C(F)(F)C(F)(F)C(F)(F)C(F)(F)C(F)(F)C(F)(F)C(F)(F)C(F)(F)C(F)(F)F | inactive | 
29 | C=C(C)C(=O)OCCC(F)(F)C(F)(F)C(F)(F)C(F)(F)C(F)(C(F)(F)F)C(F)(F)F | inactive | 
30 | O=P(O)(O)OCCC(F)(F)C(F)(F)C(F)(F)C(F)(F)C(F)(F)C(F)(F)F | inactive | 
31 | COC(=O)CCC(F)(F)C(F)(F)C(F)(F)C(F)(F)F | inactive | 
32 | C=CC(=O)OCC(F)(F)C(F)(F)C(F)(F)C(F)(F)C(F)(F)C(F)(F)C(F)(F)F | inactive | 
33 | CC(C)(C)C(=O)CC(=O)C(F)(F)C(F)(F)C(F)(F)F | inactive | 
34 | C=CC(F)(F)C(F)(F)C(F)(F)C(F)(F)C(F)(F)C(F)(F)C(F)(F)C(F)(F)F | inactive | 
35 | OCC(F)(F)C(F)(F)C(F)(F)F | inactive | 
36 | CCO[Si](CCC(F)(F)C(F)(F)C(F)(F)C(F)(F)C(F)(F)C(F)(F)F)(OCC)OCC | inactive | 
37 | O=C(Cl)C(F)(F)C(F)(F)C(F)(F)C(F)(F)C(F)(F)C(F)(F)C(F)(F)C(F)(F)F |  | 28 µM (active) and 22.9 µM (active) and 20.9 µM (active)
38 | O=C(O)C(F)(F)C(F)(F)C(F)(F)C(F)(F)C(F)(F)C(F)(F)C(F)(F)C(F)(F)C(F)(F)C(F)F |  | 9.23 µM (active) and 5.95 µM (active)
39 | FC(F)(F)C(F)(F)C(F)(F)C(F)(F)CCI | inactive | 
40 | O=C(O)C(F)(F)C(F)(F)OC(F)(F)F | inactive | 
